The target of one assay is ORC1. Description: pooled miR-30 sensor sort-seq; sequence = guide strand. The conditions noted are these: shRNA.
Turning to TTTACTATTACCTAGAAACCGA, the sensor-assay potency score (higher = more potent) was -0.315.

TCAATCAACACAAACTGTCCAA gave a sensor-assay potency score (higher = more potent) of 0.619. For TAGAGGTCGCTTCATTCTGGGC, the sensor-assay potency score (higher = more potent) was -1.24. In turn, TTTGGTAGTGCAGTTTTCGATC had a sensor-assay potency score (higher = more potent) of -0.734. Still for that read-out and setting: the figure for TTTTCGAAGCTGCAATTCGGGT is -1.44. Turning to TAAGAGAGTCCAGTCTCTCTGG, the sensor-assay potency score (higher = more potent) is -0.254. On the same count and under the same terms, for TCATTTTTCAGATTCGTCGGTA the value was 0.261; for TTGCACATAGACTTGGTGGGGC, 0.793; for TACAGCAGAAACATGCAGCCTC, 0.436.

As for TAGAGTCTGAAATCTCTGCTGC, the sensor-assay potency score (higher = more potent) came out at 0.498. In the case of TTTCGATCCAACAAGGGCCTGC, the sensor-assay potency score (higher = more potent) stood at 0.15. On the same count and under the same terms, the figure for TCTCGGTGGAACAACCTTCTGT is -0.225.

In the next assay the target is ORM2. Described as above. The conditions noted are these: shRNA.
For TAAGGAACAGCAGGTGAGCAAC, the sensor-assay potency score (higher = more potent) is -1.17. In turn, TTCTTCTCATCGTCCAGGTAGG had a sensor-assay potency score (higher = more potent) of -0.591. For TACATGACATCTGACCTGGGAA, the sensor-assay potency score (higher = more potent) is -0.156. In turn, TCATCGTCCAGGTAGGAACCAA gave a sensor-assay potency score (higher = more potent) of -0.639. On to TAGAAGCACTGGTTCTGGCGGG, for which the sensor-assay potency score (higher = more potent) is -0.234. Still for that read-out and setting: for TTATCCTTTTTCCAGTCGGTGT the value was -1.32; for ATCAAGGTCTTGGTGTCCCTAA, -0.929; for TTATAGAAGCACTGGTTCTGGC, -0.114.

Turning to TGGACATTCAGGTAACTGGAGT, the sensor-assay potency score (higher = more potent) is -0.96. On the same count and under the same terms, for GTGTACATGACATCTGACCTGG the value was -0.944. Sequence TGGAGTTATAGAAGCACTGGTT yielded a sensor-assay potency score (higher = more potent) of -0.607. Same read-out and setting: the figure for TGTACATGACATCTGACCTGGG is 0.548.

For the next assay, the target named is OSBP2. The assay is described as above. The conditions noted are these: shRNA.
Sequence TTGATCATAGCATTGGATGTGA gave a sensor-assay potency score (higher = more potent) of 0.46. In the case of TTGCCCAGCACGAACCAGCGGC, the sensor-assay potency score (higher = more potent) was -0.788. Regarding TTCTCTTCCTCCGAGCTGCAGC, the sensor-assay potency score (higher = more potent) was -0.929. TAAGTGGATGGCACCTAGCGGC gave a sensor-assay potency score (higher = more potent) of -0.606. Turning to TTGACTTTGGATGAACCCTTGG, the sensor-assay potency score (higher = more potent) was -0.284. Sequence TTCAGTACTAAATTGAGTGCAT returned a sensor-assay potency score (higher = more potent) of 0.314. Consider TTGTGAACAGTTGAGGTGCTCT, for which the sensor-assay potency score (higher = more potent) is -0.621. Sequence TTGGAGAACACGTAGTGCGCAG showed a sensor-assay potency score (higher = more potent) of -0.163.

TAGGAGGACACAGAGAAGGCGG came in with a sensor-assay potency score (higher = more potent) of -0.227. ATCTAGTACATTGTCTGCTGAG gave a sensor-assay potency score (higher = more potent) of -0.399.

Turning to TCTAGTACATTGTCTGCTGAGC, the sensor-assay potency score (higher = more potent) was -0.715.

TACACTGTCTTCTGCTTCCCGT yielded a sensor-assay potency score (higher = more potent) of -0.671.

For the next assay, the target named is OSBPL11. The description is as above. The conditions noted are these: shRNA.
TTTACTTCAGCTGTAACCCGAT showed a sensor-assay potency score (higher = more potent) of 0.406. TAAATTAGTTCTTTTGCTCAGT registered a sensor-assay potency score (higher = more potent) of -0.186. TTTACCACTTTGGTCTTGCTGC had a sensor-assay potency score (higher = more potent) of -0.424. The sequence TATACTTCATTAAATAGCCATA gave a sensor-assay potency score (higher = more potent) of -1.62.

The values are drawn from the OligoGym collection.
Note: reference of the scale not given here.
